Inconclusive results are not listed. A call without a number means that no potency is given here. Active and inactive are the calls of the source. Calls come from the whole dose curve; as a rule, active = well fitted cell-killing curve with a large enough effect; inconclusive = small, poorly fitted or top-dose-only effect; inactive = flat fitted curve, though single readings scatter.
Potency is the fitted concentration of half-maximal effect.

This assay in a line: Vero cells viability qHTS for Zika virus inhibitors (AID 1347167). The following applies: cytotoxicity counter-screen (Zika); series mostly up to 45.9 µM. The text has this:
Avindra Nath, Ph.D., National Institute of Neurological Disorders and Stroke (NINDS), Bethesda, MD
Radhakrishnan Padmanabhan, Ph.D., Georgetown University (GU), Washington D.C.
Zika Virus causes congenital defects, including microcephaly and is associated with Guillain-Barre syndrome, eningoencephalitis and myelitis in infected adult. […] Using a target-based approach, we hope to establish a screening paradigm to uncover novel, cell-active NS2B-NS3 protease (Zika Virus) specific inhibitors from NCATS' collection of small molecules using qHTS.
Four assay panel was created to identify potential Zika Virus inhibitors. Namely, (1) GU unlinked NS2B-NS3 AMC tagged protease qHTS, (2) GU unlinked NS2B-NS3 Rhodamine tagged protease qHTS, (3) NINDS linked NS2B-NS3 AMC tagged protease qHTS, (4) NINDS linked NS2B-NS3 Rhodamine tagged protease qHTS. Identified inhibitors were screened against the Vero and HepG2 cell viability assays using CellTiter Glo to exclude cytotoxic compounds.
Early Translation Branch (ETB)
National Center for Advancing Translational Sciences (NCATS), Rockville, MD
National Institute of Health (NIH), Bethesda, Maryland
Vero and HepG2 Cell Viability Assay:
Vero and HepG2 cell cytotoxicity were determined using a luminescent readout with CellTiter Glo reagent (Promega, Madison, WI), which is based on measuring the ATP content within cells. Briefly, 4 microL of Vero or HepG2 cells at 2.5 x 10^5 cells/mL in DMEM containing 4% FBS were dispensed into 1536-well solid bottom tissue treated white plate using a Multidrop Combi dispenser (Thermo Scientific). Plates were incubated at 37 degrees C, 95% humidity, and 5% CO2 overnight to allow for cell attachment. Compounds were dissolved in DMSO at different concentrations and transferred via pintool (Wako Automation), for a final concentration of 0.029 µM - 57 microM. Plates were again incubated for 24 to 48 hours, followed by a 2 microL addition of CellTiter Glo. Finally, plates were incubated for 30 minutes at 37 degrees C and 5% CO2 before being read on a ViewLux (Perkin Elmer) for luminescence.
(Quantitative high-throughput screening tests each substance at several concentrations.)
For the molecule `Cn1ccc2cc3c(cc21)CCN3C(=O)Nc1cccnc1`, the Potency entry is “inactive”.
As for `COc1cc2nc(N3CCN(C(=O)c4ccco4)CC3)nc(N)c2cc1OC`, the Potency result was “inactive”.
On to `CCOC(=O)Nc1ccc(NCc2ccc(F)cc2)nc1N`, for which the Potency result was “inactive”.
With `Cc1cnc(C(=O)NCCc2ccc(S(=O)(=O)NC(=O)NC3CCCCC3)cc2)cn1`, the Potency entry was “inactive”.
The same measure for `CN(Cc1cnc2nc(N)nc(N)c2n1)c1ccc(C(=O)N[C@@H](CCC(=O)O)C(=O)O)cc1`: “inactive”; for `CC1COc2c(N3CCN(C)CC3)c(F)cc3c(=O)c(C(=O)O)cn1c23` (configuration not stated): “inactive”; for `O=C(c1ccc(F)cc1)C1CCN(CCn2c(=O)[nH]c3ccccc3c2=O)CC1`: “inactive”.
The same measure for `O=C(Nc1ccc([N+](=O)[O-])cc1Cl)c1cc(Cl)ccc1O`: 415 nM (active).
The same measure for `C[C@H]1c2cccc(O)c2C(O)=C2C(=O)[C@]3(O)C(O)=C(C(N)=O)C(=O)[C@@H](N(C)C)[C@@H]3[C@@H](O)[C@@H]21`: “inactive”.
On to `Cc1ccccc1N1C(=O)c2cc(S(N)(=O)=O)c(Cl)cc2NC1C` (configuration not stated), for which the Potency entry was “inactive”.
For the molecule `O=C1Cc2cc(CCN3CCN(c4nsc5ccccc45)CC3)c(Cl)cc2N1`, the Potency entry is “inactive”.
The same measure for `CC(C)(C)C(=O)Oc1ccc(S(=O)(=O)Nc2ccccc2C(=O)NCC(=O)O)cc1`: “inactive”.

For the origin of these results see PubChem BioAssay (NCATS).
